PubChem BioAssay (NCI)
About 79,000 compounds went through this panel and 15% of them were active in at least one assay; those are over-represented in the sample as a whole. A number with no mark means an inactive call. Activity calls are given as the source filed them. No stated cut-off is given here; in the data, active means growth inhibition above about 70%; inactive means the rest.

Experiments:
[1] = NCI Yeast Anticancer Drug Screen. Data for the rad50 strain (AID 155);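 further: 0% = growth of vehicle-only cultures of the same strain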; conditions: S. cerevisiae rad50 strain growth inhibition, hits give high values
How it was run: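 Growth of the mutant yeast was measured after compound exposure and referenced to vehicle-treated cultures.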

[2] = NCI Yeast Anticancer Drug Screen. Data for the mec2-1 strain (AID 157); conditions: S. cerevisiae mec2-1 strain, hits give high values
How it was run: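 mec2-1 yeast strain, carrying an alteration in DNA damage repair or cell cycle control, was exposed to compounds; growth inhibition was measured relative to vehicle-treated controls.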

[3] = NCI Yeast Anticancer Drug Screen. Data for the sgs1 mgt1 strain (AID 161);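 further: 0% = growth of cultures given vehicle only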; conditions: S. cerevisiae sgs1 mgt1 strain, hits give high values
How it was run: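 This yeast growth screen uses a strain with defined DNA-repair lesions; compound-treated growth is compared with vehicle-treated growth.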

[4] = NCI Yeast Anticancer Drug Screen. Data for the cln2 rad14 strain (AID 165);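 further: 0% = growth equal to vehicle treated cultures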; conditions: S. cerevisiae cln2 rad14 strain, hits give high values
How it was run: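 Yeast carrying cln2 and rad14 alterations (cell cycle control and DNA damage repair) were exposed to compounds. Growth inhibition was measured against vehicle-treated controls.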

[5] = NCI Yeast Anticancer Drug Screen. Data for the bub3 strain (AID 167); conditions: S. cerevisiae bub3 mutant strain, hits give high values
How it was run: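 Whole-cell yeast assay. The mutant strain was incubated with compounds, and growth inhibition was determined by comparison with vehicle-treated cells.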

[6] = NCI Yeast Anticancer Drug Screen. Data for the mlh1 rad18 strain (AID 175); conditions: S. cerevisiae mlh1 rad18 strain growth inhibition, hits give high values
How it was run: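 Growth inhibition of the yeast strain was measured after compound exposure and expressed relative to vehicle-treated controls. The strain carries defined defects in DNA damage repair.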

[7] = at 5.0 µM (retest, dose inferred, filed as 0.5)
[8] = at 50.0 µM (retest, dose inferred, filed as 5.0)

Row | SMILES | growth inhibition [1, 7] [%] | growth inhibition [1, 8] | growth inhibition ([1]; at 50.0 µM) | growth inhibition [2, 7] [%] | growth inhibition [2, 8] | growth inhibition ([2]; at 50.0 µM) | growth inhibition [3, 7] [%] | growth inhibition [3, 8] | growth inhibition ([3]; at 50.0 µM) | growth inhibition [4, 7] [%] | growth inhibition [4, 8] | growth inhibition ([4]; at 50.0 µM) | growth inhibition [5, 7] [%] | growth inhibition [5, 8] | growth inhibition ([5]; at 50.0 µM) | growth inhibition [6, 7] | growth inhibition [6, 8] | growth inhibition ([6]; at 50.0 µM)
1 | Cc1ccc(C)c(N2C(=O)C(=O)C(c3nc4ccccc4o3)/C(=N\NC(=O)c3ccccc3O)C2=O)c1 (configuration not stated) | 6 | 21% | 62.3% | 1 | 29% | 55.2% | 7 | 21% | 63% | 8 | 33% | 53.6% | 6 | 29% | 27.4% | 5% | 7% | 71.9% (active)
2 | N#CC1C=C(Cl)c2ccc(Cl)cc2N1C(=O)c1ccccc1 (configuration not stated) | 2 | 96% (active) | 98.8% (active) | 17 | 99% (active) | 99.2% (active) | 3 | 99% (active) | 99.3% (active) | 2 | 99% (active) | 99.4% (active) | 0 | 98% (active) | 98.3% (active) | 23% | 99% (active) | 99.2% (active)
3 | CCOC(=O)c1c(C)[nH]c(CO)c1C | -1 | 14% | 28.1% | 6 | 20% | 38% | 2 | 24% | 43.1% | 4 | 0% | 31.8% | 4 | 8% | 34% | -1% | 13% | 65.5%
4 | O.O.O=C(O)C(O)C(O)C(OC1OC(CO)C(O)C(O)C1O)C(O)CO.O=C(O)C(O)C(O)C(OC1OC(CO)C(O)C(O)C1O)C(O)CO.[NH-]C1CCCCC1[NH-].[Pt+2] (configuration not stated) | -6 | 39% | 95.1% (active) | -6 | 21% | 99.6% (active) | 0 | 50% | 99.7% (active) | 2 | 12% | 73.2% (active) | -2 | -2% | 99.4% (active) | -6% | 32% | 99.2% (active)
5 | OC1(C2c3ccccc3-c3ccccc32)c2ccccc2-c2ccccc21 | 66 | 90% (active) | 94.4% (active) | 38 | 94% (active) | 80.7% (active) | 45 | 94% (active) | 94.3% (active) | 11 | 90% (active) | 52.1% | 28 | 92% (active) | 81.1% (active) | 84% (active) | 93% (active) | 94.6% (active)
6 | COc1ccc(C(=O)Oc2c(Br)cc(Br)cc2Br)cc1 | 4 | -3% | 14.2% | 3 | -3% | 12.7% | 8 | 10% | 1.9% | -1 | -30% | -6.5% | 7 | 5% | 87.8% (active) | 1% | 2% | 7.75%
7 | CCCCCCC(=O)CC(SCCN)c1ccccc1Cl (configuration not stated) | 9 | 52% | 99.2% (active) | -5 | 56% | 99.4% (active) | -12 | 48% | 99.2% (active) | 12 | 99% (active) | 98.3% (active) | -5 | 99% (active) | 98.9% (active) | 1% | 55% | 98.8% (active)
8 | Cn1c(N)c(N=Nc2ccc(S(N)(=O)=O)cc2)c(=O)n(C)c1=O | 0 | 24% | -23.8% | 22 | -4% | -6.75% | 7 | 10% | -36.8% | 27 | 8% | 28.7% | 6 | 9% | -44.8% | – | – | –
9 | NS(=O)(=O)c1ccc(NC(=S)/N=C\C(C(=O)c2ccccc2)=C(\O)c2ccccc2)cc1 | 7 | 12% | 6.9% | -2 | -15% | 1.7% | 0 | -5% | 9.8% | -19 | -18% | 41.5% | 3 | 8% | 8.15% | – | – | –
10 | O=S=C(c1ccccc1)N(Cc1ccccc1)Cc1ccccc1 | -1 | 94% (active) | 96% (active) | -1 | 95% (active) | 96.2% (active) | 0 | 98% (active) | 96.7% (active) | 10 | 90% (active) | 69.7% | 22 | 93% (active) | 96.8% (active) | – | – | –
11 | Cc1nc(N)sc1N=Nc1cccc(Cl)c1Cl | -5 | 39% | 71.5% (active) | -8 | 56% | 50.4% | 3 | 70% (active) | 66.2% | 0 | 4% | 53.8% | -2 | 23% | 75.8% (active) | – | – | –
12 | Cc1ccc2nc(C[n+]3ccc4ccccc4c3)ccc2c1 | -1 | 28% | 53.5% | -1 | 17% | 50.2% | -2 | 47% | 44.4% | -5 | 5% | -1.8% | -1 | 38% | 43% | 0% | 16% | 55.9%
13 | CCOC(=O)[C@]12CCC[C@@]1(O)NC(=O)c1cnccc12 | 33 | 99% (active) | 97.3% (active) | 13 | 99% (active) | 97.7% (active) | 15 | 98% (active) | 97.4% (active) | -1 | 7% | 91.2% (active) | -2 | 9% | 96.9% (active) | – | – | –
14 | Clc1ccc(CN2CCCN(Cc3ccc(Cl)cc3)C2C2CCC=CO2)cc1 (configuration not stated) | 4 | 19% | 66.1% | -18 | 17% | 24.5% | -17 | 42% | 72.6% (active) | -4 | 7% | 46.9% | 6 | 17% | 56.3% | -14% | 36% | 45%
15 | CCCCNC(C)(C)COC(=O)/C=C/c1ccc(OCCCC)cc1 | 6 | 79% (active) | 89.2% (active) | -2 | 47% | 56.2% | 3 | 86% (active) | 75.8% (active) | 3 | 79% (active) | 80% (active) | 4 | 75% (active) | 86.6% (active) | 0% | 81% (active) | 89.2% (active)
16 | CCCc1cc(=O)oc2c3c(c4c(c12)OC(C)(C)C=C4)O[C@@H](C)[C@H](C)[C@H]3O | -1 | 91% (active) | 96.7% (active) | 0 | 94% (active) | 94.8% (active) | 11 | 95% (active) | 51.8% | 2 | 93% (active) | 92.4% (active) | -2 | 94% (active) | 96.5% (active) | – | – | –
17 | CCNc1ccc2c(c1)Cc1ccccc1-2 | 45 | 91% (active) | 95.2% (active) | 4 | 38% | 59.8% | 62 | 90% (active) | 96% (active) | 3 | 73% (active) | 71.8% (active) | -11 | 33% | 12.1% | 27% | 87% (active) | 90.7% (active)
18 | O=C(c1ccco1)N(C(=S)N1CCN(c2ccccn2)CC1)c1ccccc1 | 3 | 76% (active) | 77.2% (active) | 8 | 51% | 47.4% | -1 | 71% (active) | 63.4% | 31 | 53% | 36.5% | -2 | 60% | 53% | -2% | 78% (active) | 57.4%
19 | COC(=O)c1cc(=O)n(-c2ccccc2OC)c(SC)n1 | 2 | 83% (active) | 89.5% (active) | -1 | 73% (active) | 89% (active) | 8 | 87% (active) | 92.5% (active) | -8 | 67% | 49.4% | -5 | 58% | 94.8% (active) | -2% | 79% (active) | 98.1% (active)
20 | COC(=O)[C@@H]1c2cc3c(c(O)c2[C@@H](OC2OC(C)C(OC)C(C)(OC)C2OC)C[C@]1(C)O)C(=O)c1c(O)cc2c(c1C3=O)O[C@H]1O[C@]2(C)[C@H](O)[C@@H](N(C)C)[C@@H]1O (some centres not stated) | 61 | 98% (active) | 90.8% (active) | 45 | 99% (active) | 93% (active) | 35 | 99% (active) | 92.3% (active) | 33 | 98% (active) | 90.6% (active) | 60 | 99% (active) | 91.2% (active) | 79% (active) | 98% (active) | 89.8% (active)
